Inconclusive results are not listed. Active and inactive are the calls of the source. The calls were made as follows, unless noted: active = hit-call score of the fitted dose curve at least 0.9, where 1 is the maximum; inconclusive = response in the unintended direction; inactive = score below 0.9.
What was measured:
[1] = ATG_TCF_b_cat_CIS: Attagene CIS-FACTORIAL HepG2 Assay for human T-Cell-Factor with beta-catenin (TCF/b-cat) (AID 2282965; active = hit-call score of the fitted dose curve at least 0.9, where 1 is the maximum; inactive = score below 0.9); settings: HepG2 TCF/beta-catenin cis-reporter transcription, actives raise or lower the signal
Procedure, shortened: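 Cells of the HepG2 line carry transiently transfected reporter units whose promoters respond to endogenous factors. Twenty-four hours post-dosing, reporter mRNA induction is measured by fluorescent RT-PCR and capillary electrophoresis, with DMSO as baseline.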

[2] = ATG_TAL_CIS: Attagene CIS-FACTORIAL HepG2 Assay for human TAL Basal Promoter (AID 2282966; active = hit-call score of the fitted dose curve at least 0.9, where 1 is the maximum; inactive = score below 0.9;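 also: background control endpoint measuring basal TAL promoter reporter mRNA not a specific factor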); settings: HepG2 Attagene cis-factorial TAL promoter reporter; actives raise or lower the signal
Procedure, shortened: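 RT-PCR plus capillary electrophoresis quantifies reporter mRNA induction in transiently transfected HepG2 cells after 24 h chemical treatment. DMSO serves as negative control and baseline for bidirectional fitting.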

[3] = ATG_TGFb_CIS: Attagene CIS-FACTORIAL HepG2 Assay for human Transforming Growth Factor (TGF) (AID 2282967; active = hit-call score of the fitted dose curve at least 0.9, where 1 is the maximum; inactive = score below 0.9); settings: HepG2 Attagene CIS TGFb reporter, mRNA transcription; actives raise or lower the signal
Procedure, shortened: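 Transient MRTU transfection of HepG2 (FuGene 6). Dose 24 h. TriZol RNA, oligo(dT) RT, PCR, 6-FAM primer extension, HpaI cut, CE. Bidirectional fit, DMSO = baseline.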

[4] = ATG_VDRE_CIS: Attagene CIS-FACTORIAL HepG2 Assay for human Vitamin D Receptor Element (VDRE) (AID 2282968; active = hit-call score of the fitted dose curve at least 0.9, where 1 is the maximum; inactive = score below 0.9); settings: HepG2 VDRE cis-reporter transcription, actives raise or lower the signal
Procedure, shortened: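 Cell-based multiplexed reporter format in human liver HepG2 cells, 24 h post-dose. Fluorescence from capillary electrophoresis of reporter cDNA gives the signal, with DMSO as negative control and baseline.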

[5] = target: Estrogen receptor (Homo sapiens) (UniProt P03372); experiment: ATG_ERa_TRANS: Attagene TRANS-FACTORIAL HepG2 Assay for human Estrogen Receptor alpha (ERa) (AID 2282970); settings: HepG2 Attagene TRANS ERa GAL4 reporter, mRNA
Procedure, shortened: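 Cells: HepG2, transiently transfected. Construct: GAL4-UAS reporter units regulated by exogenous NR-Gal4 chimeras. Time: 24 h. Detection: reporter mRNA by RT-PCR, capillary electrophoresis, fluorescence. Baseline: DMSO, upward fitting.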

[6] = target: X-box-binding protein 1 (Homo sapiens) (UniProt P17861); experiment: ATG_Xbp1_CIS: Attagene CIS-FACTORIAL HepG2 Assay for human X-box Binding Protein 1 (XBP1) (AID 2282972; active = hit-call score of the fitted dose curve at least 0.9, where 1 is the maximum; inactive = score below 0.9); settings: HepG2 XBP1 cis-element reporter, Attagene multiplex; actives raise or lower the signal
Procedure, shortened: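 Fluorescence-labelled cDNA fragments from reporter transcripts, separated by capillary electrophoresis, give the signal. Source: HepG2 cells transfected with promoter-driven reporter units, harvested 24 h post-dose. DMSO served as reference for bidirectional curve fitting.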

[7] = ATG_M_19_TRANS: Attagene TRANS-FACTORIAL HepG2 Assay for M19 Transcription Factor (Internal Marker) (AID 2282974); settings: HepG2 Attagene TRANS-FACTORIAL M19 internal marker reporter
Procedure, shortened: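 HepG2 cells transiently transfected with multiple GAL4-UAS reporter transcription units were exposed to chemicals for 24 h. Reporter mRNA was read by RT-PCR, 6-FAM primer extension, HpaI digestion and capillary electrophoresis; gain of signal fitted relative to DMSO.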

[8] = ATG_GAL4_TRANS: Attagene TRANS-FACTORIAL HepG2 Assay for GAL4 (Internal Marker) (AID 2282976); settings: HepG2 Attagene TRANS GAL4 internal marker reporter
Procedure, shortened: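 In transfected human HepG2 liver cells dosed 24 h, GAL4 reporter mRNA serves as a baseline marker. Detection by RT-PCR with fluorescent capillary electrophoresis, activity fitted upward relative to DMSO.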

[9] = target: Glucocorticoid receptor (Homo sapiens) (UniProt P04150); experiment: ATG_GR_TRANS: Attagene TRANS-FACTORIAL HepG2 Assay for human Glucocorticoid Receptor (GR) (AID 2282978); settings: HepG2 Attagene TRANS GR reporter, mRNA transcription;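 also: activators score as hits since higher reporter transcript over DMSO is fitted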
Procedure, shortened: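 HepG2 cells transiently transfected with multiplexed reporter units in which chimeric NR-GAL4 proteins drive GAL4-UAS reporters; 24 h compound exposure. Reporter mRNA measured by RT-PCR, 6-FAM labelling, HpaI digestion and capillary electrophoresis; gain-of-signal fitted versus DMSO.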

[10] = target: Bile acid receptor (Homo sapiens) (UniProt Q96RI1); experiment: ATG_FXR_TRANS: Attagene TRANS-FACTORIAL HepG2 Assay for Farnesoid X Receptor (FXR) (AID 2282979); settings: HepG2 Attagene TRANS FXR-GAL4 reporter transcription;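 also: hits raise reporter mRNA above DMSO so AC50 marks FXR activation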
Procedure, shortened: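 Reporter transcripts from transfected HepG2 cells were measured 24 h after dosing, using RT-PCR with capillary electrophoresis of 6-FAM-labelled fragments. The read-out reflects activity of exogenous FXR-Gal4 chimera on GAL4-UAS units, with induction relative to DMSO.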

[11] = target: Oxysterols receptor LXR-beta (Homo sapiens) (UniProt P55055); experiment: ATG_LXRb_TRANS: Attagene TRANS-FACTORIAL HepG2 Assay for human Liver X Receptor beta (LXRb) (AID 2282981); settings: HepG2 Attagene TRANS GAL4-LXRb reporter, mRNA
Procedure, shortened: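 Gain-of-signal mRNA reporter endpoint, DMSO as negative control. Transiently transfected HepG2 cells carrying the NR-Gal4 chimera and GAL4-UAS reporter units were treated 24 h; transcripts quantified by RT-PCR and capillary electrophoresis fluorescence.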

[12] = ATG_M_32_TRANS: Attagene TRANS-FACTORIAL HepG2 Assay for M32 Transcription Factor (Internal Marker) (AID 2282984); settings: HepG2 Attagene TRANS M32 internal marker reporter;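 also: transcript level of a background control reporter unit measured by RT-PCR and capillary electrophoresis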
Procedure, shortened: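 Capillary electrophoresis of 6-FAM-labelled reporter fragments gives the signal; data fitted for gain over DMSO negative control. Source: HepG2 cells bearing transient multiple reporter transcription units, 24 h exposure.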

[13] = target: Nuclear receptor subfamily 4 group A member 2 (Homo sapiens) (UniProt P43354); experiment: ATG_NURR1_TRANS: Attagene TRANS-FACTORIAL HepG2 Assay for human Nuclear Receptor Related Protein 1 (NURR1) (AID 2282985); settings: HepG2 Attagene TRANS reporter, mRNA readout
Procedure, shortened: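 HepG2 / transient MRTU transfection / 24 h compound exposure / RT-PCR + CE fluorescence of reporter mRNA / gain-of-signal vs DMSO.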

[14] = target: Transcriptional activator Myb (Homo sapiens) (UniProt P10242); experiment: ATG_Myb_CIS: Attagene CIS-FACTORIAL HepG2 Assay for human Myeloblastosis (Myb) Proto-Oncogene Transcription Factor (AID 2282986; active = hit-call score of the fitted dose curve at least 0.9, where 1 is the maximum; inactive = score below 0.9); settings: HepG2 Attagene CIS-FACTORIAL Myb reporter transcription; actives raise or lower the signal
Procedure, shortened: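 HepG2 cells were transiently transfected with cis-regulated multiple reporter transcription units reflecting endogenous Myb activity, then exposed to compound for 24 hours. Reporter mRNA was measured by RT-PCR with capillary electrophoresis; bidirectional fitting versus DMSO baseline.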

[15] = target: Nuclear receptor subfamily 1 group I member 3 (Homo sapiens) (UniProt Q14994); experiment: ATG_CAR_TRANS: Attagene TRANS-FACTORIAL HepG2 Assay for human Constitutive Androstane Receptor (CAR) (AID 2282969); settings: HepG2 Attagene TRANS-FACTORIAL CAR reporter;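 also: activators raise reporter mRNA above DMSO so AC50 marks induction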
Procedure, shortened: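 HepG2 cells transiently transfected with GAL4-UAS reporter units; TRANS format reads activity of exogenous chimeric NR-Gal4 protein. After 24 h dosing, reporter mRNA quantified by RT-PCR, 6-FAM labelling and capillary electrophoresis; gain of signal fitted against DMSO.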

[16] = target: Oxysterols receptor LXR-alpha (Homo sapiens) (UniProt Q13133); experiment: ATG_LXRa_TRANS: Attagene TRANS-FACTORIAL HepG2 Assay for human Liver X Receptor alpha (LXRa) (AID 2282980); settings: HepG2 Attagene TRANS reporter, LXRa transactivation
Procedure, shortened: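 Chemical-induced reporter mRNA measured by RT-PCR with fluorescent labelling and capillary electrophoresis after 24 h dosing of transiently transfected HepG2 cells expressing exogenous NR-Gal4 chimeras; increases scored against DMSO baseline.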

[17] = target: Hepatocyte nuclear factor 4-alpha (Homo sapiens) (UniProt P41235); experiment: ATG_HNF4a_TRANS: Attagene TRANS-FACTORIAL HepG2 Assay for human Hepatocyte Nuclear Factor 4 alpha (HNF4a) (AID 2282982); settings: HepG2 HNF4a transactivation reporter, mRNA readout
Procedure, shortened: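 Gain-of-signal mRNA induction, relative to DMSO vehicle, was read after 24 h compound treatment of HepG2 cells bearing transfected GAL4-UAS reporters. Detection used RT-PCR, 6-FAM primer extension and capillary electrophoresis.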

[18] = target: Steroid hormone receptor ERR1 (Homo sapiens) (UniProt P11474); experiment: ATG_ERRa_TRANS: Attagene TRANS-FACTORIAL HepG2 Assay for human Estrogen-Related Receptor alpha (ERRa) (AID 2282971); settings: HepG2 Attagene TRANS reporter, ERRa transactivation
Procedure, shortened: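 Reporter transcripts from ERRa-Gal4 chimera activity measured in transiently transfected human HepG2 cells 24 hours after dosing, using RT-PCR with 6-FAM primer extension, HpaI digestion and capillary electrophoresis; DMSO is baseline.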

[19] = target: Estrogen-related receptor gamma (Homo sapiens) (UniProt P62508); experiment: ATG_ERRg_TRANS: Attagene TRANS-FACTORIAL HepG2 Assay for human Estrogen-Related Receptor gamma (ERRg) (AID 2282977); settings: HepG2 Attagene TRANS reporter, ERRg transactivation;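 also: hits increase reporter signal over DMSO so potencies reflect activators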
Procedure, shortened: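 HepG2 cells transiently transfected with multiplexed GAL4-UAS reporter units and chimeric NR-Gal4 constructs were exposed to test chemicals for 24 h. Reporter mRNA was measured by RT-PCR, 6-FAM primer extension, HpaI digestion and capillary electrophoresis; gain-of-signal versus DMSO.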

[20] = ATG_M_06_TRANS: Attagene TRANS-FACTORIAL HepG2 Assay for M06 Transcription Factor (Internal Marker) (AID 2282983); settings: HepG2 Attagene TRANS M06 internal marker reporter
Procedure, shortened: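 Cells: HepG2, transient multi-reporter transfection. Exposure: 24 h. Detection: RT-PCR, 6-FAM labelling, HpaI digestion (2 h, 37 °C), capillary electrophoresis. Baseline: DMSO.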

Steroid hormone receptor ERR1 (Homo sapiens), sequence (P11474 whole entry, looked up, the tested form may be a part): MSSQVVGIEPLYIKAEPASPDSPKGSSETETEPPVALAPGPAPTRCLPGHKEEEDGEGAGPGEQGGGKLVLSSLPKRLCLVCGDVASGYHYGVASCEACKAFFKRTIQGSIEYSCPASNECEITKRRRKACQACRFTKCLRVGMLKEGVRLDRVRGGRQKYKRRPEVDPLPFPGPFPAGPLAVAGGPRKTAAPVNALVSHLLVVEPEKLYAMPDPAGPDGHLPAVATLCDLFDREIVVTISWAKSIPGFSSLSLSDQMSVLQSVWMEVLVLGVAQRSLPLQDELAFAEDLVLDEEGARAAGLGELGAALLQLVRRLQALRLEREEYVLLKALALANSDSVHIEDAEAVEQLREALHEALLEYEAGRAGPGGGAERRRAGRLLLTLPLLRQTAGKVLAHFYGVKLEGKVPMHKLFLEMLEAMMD
Bile acid receptor (Homo sapiens), sequence (Q96RI1 whole entry, looked up, the tested form may be a part): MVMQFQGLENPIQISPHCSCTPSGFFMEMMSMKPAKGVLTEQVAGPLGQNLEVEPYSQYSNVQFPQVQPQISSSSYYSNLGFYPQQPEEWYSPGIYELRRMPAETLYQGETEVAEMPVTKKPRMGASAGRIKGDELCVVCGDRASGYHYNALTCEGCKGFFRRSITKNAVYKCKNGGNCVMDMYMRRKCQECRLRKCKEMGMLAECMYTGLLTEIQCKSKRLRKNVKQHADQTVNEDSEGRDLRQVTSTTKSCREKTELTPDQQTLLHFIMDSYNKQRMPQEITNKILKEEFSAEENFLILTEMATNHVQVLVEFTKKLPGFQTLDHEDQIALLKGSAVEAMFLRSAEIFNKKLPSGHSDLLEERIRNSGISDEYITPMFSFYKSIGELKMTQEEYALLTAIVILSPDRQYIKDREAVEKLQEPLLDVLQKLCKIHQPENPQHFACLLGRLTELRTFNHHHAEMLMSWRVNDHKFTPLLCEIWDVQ
Glucocorticoid receptor (Homo sapiens), sequence (P04150 whole entry, looked up, the tested form may be a part): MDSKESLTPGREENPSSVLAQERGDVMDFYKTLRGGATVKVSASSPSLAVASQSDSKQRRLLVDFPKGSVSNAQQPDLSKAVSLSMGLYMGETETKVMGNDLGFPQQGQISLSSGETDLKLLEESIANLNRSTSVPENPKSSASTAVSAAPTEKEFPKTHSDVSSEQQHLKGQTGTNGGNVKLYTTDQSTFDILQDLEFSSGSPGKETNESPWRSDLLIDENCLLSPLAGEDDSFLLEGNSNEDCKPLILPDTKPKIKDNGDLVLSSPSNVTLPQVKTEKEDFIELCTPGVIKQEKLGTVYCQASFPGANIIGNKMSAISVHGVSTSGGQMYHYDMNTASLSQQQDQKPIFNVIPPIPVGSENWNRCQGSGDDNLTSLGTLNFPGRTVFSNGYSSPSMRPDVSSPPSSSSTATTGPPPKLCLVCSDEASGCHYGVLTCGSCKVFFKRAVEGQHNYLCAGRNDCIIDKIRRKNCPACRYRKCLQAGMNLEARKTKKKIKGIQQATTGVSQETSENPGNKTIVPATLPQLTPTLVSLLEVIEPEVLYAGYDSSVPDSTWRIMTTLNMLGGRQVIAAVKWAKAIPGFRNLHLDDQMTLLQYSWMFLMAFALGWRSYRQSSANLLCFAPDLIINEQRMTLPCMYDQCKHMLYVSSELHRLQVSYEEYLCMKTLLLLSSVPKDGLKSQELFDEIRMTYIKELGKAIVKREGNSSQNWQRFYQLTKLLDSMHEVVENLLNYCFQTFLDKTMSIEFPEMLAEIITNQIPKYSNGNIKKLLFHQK
Hepatocyte nuclear factor 4-alpha (Homo sapiens), sequence (P41235 whole entry, looked up, the tested form may be a part): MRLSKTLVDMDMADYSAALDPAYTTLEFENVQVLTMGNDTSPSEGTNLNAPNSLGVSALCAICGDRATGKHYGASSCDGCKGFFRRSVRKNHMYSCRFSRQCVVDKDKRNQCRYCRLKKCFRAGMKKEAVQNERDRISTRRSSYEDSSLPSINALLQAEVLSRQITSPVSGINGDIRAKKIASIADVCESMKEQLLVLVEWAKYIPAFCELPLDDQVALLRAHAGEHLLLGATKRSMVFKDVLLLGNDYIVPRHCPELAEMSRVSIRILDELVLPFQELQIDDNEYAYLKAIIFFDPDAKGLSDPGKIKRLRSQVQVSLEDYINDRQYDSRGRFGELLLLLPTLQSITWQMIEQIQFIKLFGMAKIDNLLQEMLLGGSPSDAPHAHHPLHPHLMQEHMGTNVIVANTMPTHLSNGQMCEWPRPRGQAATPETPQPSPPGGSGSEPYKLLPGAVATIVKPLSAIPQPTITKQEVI
Estrogen-related receptor gamma (Homo sapiens), sequence (P62508 whole entry, looked up, the tested form may be a part): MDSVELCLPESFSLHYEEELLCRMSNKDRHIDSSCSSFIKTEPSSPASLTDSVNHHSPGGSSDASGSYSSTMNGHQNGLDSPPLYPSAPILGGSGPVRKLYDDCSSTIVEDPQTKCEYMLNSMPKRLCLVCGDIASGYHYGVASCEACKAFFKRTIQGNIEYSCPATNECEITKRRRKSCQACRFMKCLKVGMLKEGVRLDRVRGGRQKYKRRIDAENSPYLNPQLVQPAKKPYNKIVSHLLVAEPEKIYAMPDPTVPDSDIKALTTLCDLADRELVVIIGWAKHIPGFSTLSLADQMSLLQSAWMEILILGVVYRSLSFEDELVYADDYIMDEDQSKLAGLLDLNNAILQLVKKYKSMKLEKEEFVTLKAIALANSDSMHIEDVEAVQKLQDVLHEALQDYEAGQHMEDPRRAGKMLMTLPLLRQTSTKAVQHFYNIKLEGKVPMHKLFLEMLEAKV
Oxysterols receptor LXR-beta (Homo sapiens), sequence (P55055 whole entry, looked up, the tested form may be a part): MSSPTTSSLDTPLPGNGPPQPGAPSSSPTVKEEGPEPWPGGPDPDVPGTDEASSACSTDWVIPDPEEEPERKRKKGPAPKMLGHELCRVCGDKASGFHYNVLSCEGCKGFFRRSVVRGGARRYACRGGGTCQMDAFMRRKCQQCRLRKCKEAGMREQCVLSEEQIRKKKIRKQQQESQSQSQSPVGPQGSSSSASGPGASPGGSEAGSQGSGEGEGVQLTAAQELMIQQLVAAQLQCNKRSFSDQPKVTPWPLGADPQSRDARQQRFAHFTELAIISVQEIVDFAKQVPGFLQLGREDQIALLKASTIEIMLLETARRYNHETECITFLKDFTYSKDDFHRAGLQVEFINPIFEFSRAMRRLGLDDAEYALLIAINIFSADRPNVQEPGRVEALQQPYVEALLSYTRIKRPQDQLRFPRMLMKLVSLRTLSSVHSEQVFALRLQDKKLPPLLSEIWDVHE
Transcriptional activator Myb (Homo sapiens), sequence (P10242 whole entry, looked up): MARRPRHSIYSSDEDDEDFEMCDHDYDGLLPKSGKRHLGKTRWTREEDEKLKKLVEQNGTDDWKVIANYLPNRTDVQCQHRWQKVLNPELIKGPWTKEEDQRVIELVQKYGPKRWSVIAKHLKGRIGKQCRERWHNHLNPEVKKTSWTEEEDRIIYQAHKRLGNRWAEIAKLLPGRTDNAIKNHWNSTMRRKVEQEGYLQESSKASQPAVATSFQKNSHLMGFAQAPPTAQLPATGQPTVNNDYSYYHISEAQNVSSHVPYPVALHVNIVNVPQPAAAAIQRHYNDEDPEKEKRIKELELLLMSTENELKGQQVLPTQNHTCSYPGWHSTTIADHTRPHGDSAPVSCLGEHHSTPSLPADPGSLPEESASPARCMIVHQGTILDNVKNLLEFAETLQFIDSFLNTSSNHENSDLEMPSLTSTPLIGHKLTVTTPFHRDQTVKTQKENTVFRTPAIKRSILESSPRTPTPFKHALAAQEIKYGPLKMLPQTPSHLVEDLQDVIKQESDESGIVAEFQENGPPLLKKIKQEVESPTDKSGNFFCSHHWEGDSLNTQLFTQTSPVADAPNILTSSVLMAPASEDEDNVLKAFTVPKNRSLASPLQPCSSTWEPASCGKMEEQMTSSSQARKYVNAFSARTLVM
Nuclear receptor subfamily 4 group A member 2 (Homo sapiens), sequence (P43354 whole entry, looked up): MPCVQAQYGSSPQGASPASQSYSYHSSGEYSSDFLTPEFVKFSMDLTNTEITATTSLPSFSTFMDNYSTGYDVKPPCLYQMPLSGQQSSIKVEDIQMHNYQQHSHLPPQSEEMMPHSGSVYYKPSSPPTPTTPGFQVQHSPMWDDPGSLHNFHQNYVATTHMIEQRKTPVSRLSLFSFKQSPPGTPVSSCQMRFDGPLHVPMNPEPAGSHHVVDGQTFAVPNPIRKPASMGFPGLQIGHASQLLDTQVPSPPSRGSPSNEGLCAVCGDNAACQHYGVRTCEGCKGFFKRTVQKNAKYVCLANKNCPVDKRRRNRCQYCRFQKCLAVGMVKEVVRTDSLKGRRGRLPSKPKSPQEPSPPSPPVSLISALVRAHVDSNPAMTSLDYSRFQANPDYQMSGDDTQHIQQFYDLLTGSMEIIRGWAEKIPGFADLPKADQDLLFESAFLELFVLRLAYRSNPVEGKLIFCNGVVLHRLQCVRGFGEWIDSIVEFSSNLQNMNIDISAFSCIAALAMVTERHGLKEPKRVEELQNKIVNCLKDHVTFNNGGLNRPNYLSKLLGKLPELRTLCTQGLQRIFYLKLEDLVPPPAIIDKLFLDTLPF
Estrogen receptor (Homo sapiens), sequence (P03372 whole entry, looked up, the tested form may be a part): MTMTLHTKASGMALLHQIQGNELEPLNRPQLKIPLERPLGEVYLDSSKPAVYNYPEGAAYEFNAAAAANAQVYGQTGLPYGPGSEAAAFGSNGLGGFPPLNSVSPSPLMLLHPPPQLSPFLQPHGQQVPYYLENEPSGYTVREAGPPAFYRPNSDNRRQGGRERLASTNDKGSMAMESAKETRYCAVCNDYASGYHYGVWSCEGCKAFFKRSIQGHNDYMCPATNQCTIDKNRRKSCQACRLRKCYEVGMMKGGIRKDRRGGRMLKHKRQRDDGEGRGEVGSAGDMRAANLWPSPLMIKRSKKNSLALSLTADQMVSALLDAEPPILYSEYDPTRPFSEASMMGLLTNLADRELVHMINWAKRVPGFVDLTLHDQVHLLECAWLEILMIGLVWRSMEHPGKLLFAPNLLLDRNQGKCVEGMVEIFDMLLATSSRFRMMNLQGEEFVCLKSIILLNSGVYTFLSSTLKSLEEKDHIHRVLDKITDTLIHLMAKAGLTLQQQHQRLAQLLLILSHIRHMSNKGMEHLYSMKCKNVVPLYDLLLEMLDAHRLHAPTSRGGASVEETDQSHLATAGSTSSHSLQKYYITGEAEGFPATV

## COc1ccccc1C=O
[1]
  outcome: inactive
[2]
  outcome: inactive
[3]
  outcome: inactive
[4]
  outcome: inactive
[5]
  outcome: inactive
[6]
  outcome: inactive
[7]
  outcome: inactive
[8]
  outcome: inactive
[9]
  outcome: inactive
[10]
  outcome: inactive
[11]
  outcome: inactive
[12]
  outcome: inactive
[13]
  outcome: inactive
[14]
  outcome: inactive

## Cc1cnccn1
[1]
  outcome: inactive
[2]
  outcome: inactive
[3]
  outcome: inactive
[4]
  outcome: inactive
[15]
  outcome: inactive
[6]
  outcome: inactive
[7]
  outcome: inactive
[8]
  outcome: inactive
[9]
  outcome: inactive
[16]
  outcome: inactive
[17]
  outcome: inactive
[12]
  outcome: inactive
[14]
  outcome: inactive

## O=C1C=CC(=O)N1c1ccccc1
[1]
  outcome: inactive
[2]
  outcome: inactive
[3]
  outcome: inactive
[4]
  outcome: inactive
[5]
  outcome: inactive
[18]
  outcome: inactive
[6]
  outcome: inactive
[7]
  outcome: inactive
[8]
  outcome: inactive
[17]
  outcome: inactive
[12]
  outcome: inactive
[13]
  outcome: inactive
[14]
  outcome: inactive

## CSc1ccc(O)cc1C
[1]
  outcome: inactive
[2]
  outcome: inactive
[3]
  outcome: inactive
[4]
  outcome: inactive
[5]
  AC50: 11.3 µM (active)
[18]
  outcome: inactive
[6]
  outcome: inactive
[7]
  outcome: inactive
[8]
  outcome: inactive
[19]
  outcome: inactive
[10]
  outcome: inactive
[14]
  outcome: inactive

## Cc1ccc([N+](=O)[O-])c(C)c1
[1]
  outcome: inactive
[2]
  outcome: inactive
[3]
  outcome: inactive
[4]
  outcome: inactive
[15]
  outcome: inactive
[18]
  outcome: inactive
[6]
  outcome: inactive
[19]
  outcome: inactive
[9]
  outcome: inactive
[10]
  outcome: inactive
[16]
  outcome: inactive
[17]
  outcome: inactive
[20]
  outcome: inactive
[13]
  outcome: inactive
[14]
  outcome: inactive

## NS(=O)(=O)C(F)(F)C(F)(F)C(F)(F)C(F)(F)C(F)(F)C(F)(F)F
[1]
  outcome: inactive
[2]
  outcome: inactive
[3]
  AC50: 54.4 µM (active)
[4]
  AC50: 36.4 µM (active)
[15]
  outcome: inactive
[5]
  AC50: 13.9 µM (active)
[6]
  outcome: inactive
[10]
  outcome: inactive
[16]
  outcome: inactive
[11]
  outcome: inactive
[17]
  outcome: inactive
[20]
  outcome: inactive
[12]
  outcome: inactive
[14]
  outcome: inactive

## CCc1cccc(C)c1N(C(=O)C(=O)O)C(C)COC (stereo not given)
[1]
  outcome: inactive
[2]
  outcome: inactive
[3]
  outcome: inactive
[4]
  outcome: inactive
[5]
  outcome: inactive
[6]
  outcome: inactive
[7]
  outcome: inactive
[8]
  outcome: inactive
[9]
  outcome: inactive
[10]
  outcome: inactive
[16]
  outcome: inactive
[12]
  outcome: inactive
[14]
  outcome: inactive

## N#CCCOCCC#N
[1]
  outcome: inactive
[2]
  outcome: inactive
[3]
  outcome: inactive
[4]
  outcome: inactive
[15]
  outcome: inactive
[6]
  outcome: inactive
[8]
  outcome: inactive
[10]
  outcome: inactive
[16]
  outcome: inactive
[11]
  outcome: inactive
[17]
  outcome: inactive
[12]
  outcome: inactive
[14]
  outcome: inactive

## N#Cc1ccccc1O
[1]
  outcome: inactive
[2]
  outcome: inactive
[3]
  outcome: inactive
[4]
  outcome: inactive
[15]
  outcome: inactive
[6]
  outcome: inactive
[10]
  outcome: inactive
[16]
  outcome: inactive
[20]
  outcome: inactive
[13]
  outcome: inactive
[14]
  outcome: inactive

## OCCCCl
[1]
  outcome: inactive
[2]
  outcome: inactive
[3]
  outcome: inactive
[4]
  outcome: inactive
[15]
  outcome: inactive
[6]
  outcome: inactive
[7]
  outcome: inactive
[8]
  outcome: inactive
[19]
  outcome: inactive
[12]
  outcome: inactive
[13]
  outcome: inactive
[14]
  outcome: inactive
